Rows were chosen to be rich in hits. Some 0.77% of all compounds tested hit in one or more screens of this group.
NS1 inh – qHTS Assay for Inhibitors of Influenza NS1 Protein Function; Potency, µM (doses to about 46.1 µM); 270,000 tested, 0.4% active; calls by dose curve; further: actives are rising curves; nearly all actives have a fitted effect of over 50% in size
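Compounds were scored for reversing the slow growth caused by influenza A NS1 in S. cerevisiae, measured by optical density at 600 nm. Assay medium contained 2% galactose at pH 6.0; NS1-free yeast of the same strain were the positive control.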
RE007 growth inh – qHTS Assay for Inhibitors of the HIV-1 protein Vpr. 360,000 tested, 0.21% active. Potency, µM (series often up to 92.2 µM), usual class: inhibitors. AID 651644, 2012. S. pombe RE007 Vpr strain, BacTiter-Glo ATP luminescence, 24 h; active means well fitted falling curve with a large enough effect; inconclusive means small, poorly fitted or top-dose-only effect; inactive means no such curve, though single readings can be large or run the other way; further: nearly all actives have a fitted effect of over 50% in size
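Fission yeast RE007 carrying one integrated HIV-1 vpr copy, seeded at OD 0.01 in PMG+AL medium with 23 nL pinned compound. Grown 24 h at 30 degrees; viability read by BacTiter-Glo luminescence after 5 min.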
Tb PYK inh – qHTS of Trypanosoma Brucei Inhibitors | 410,000 tested, 0.12% active | pyruvate kinase (Trypanosoma brucei), Q57TT1 | AID 624173, 2012 | TbPYK enzyme, Kinase-Glo Plus ATP luminescence, 45 min | Potency, µM (highest dose often 76.8 µM), actives largely listed as inhibitors; further: nearly all actives have a fitted effect of over 50% in size
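Assay buffer: 50 mM TEA pH 7.2, 100 mM KCl, 10 mM MgCl2, 0.05% BSA, 0.01% Tween-20. Pyruvate kinase from T. brucei plus substrate met compound, then ADP (130 uM final). Luminescence was read post 45 min RT.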
LmPK inhibitor – qHTS Assay for Inhibitors of Leishmania Mexicana Pyruvate Kinase (LmPK). AID 1721, 2009. purified LmPK, Kinase-Glo ATP luminescence, 1 h. 290,000 tested, 0.37% active. Potency, µM (series often up to 57.5 µM), hits mostly inhibitors. Q27686
Target sequence (Q27686 whole entry, looked up): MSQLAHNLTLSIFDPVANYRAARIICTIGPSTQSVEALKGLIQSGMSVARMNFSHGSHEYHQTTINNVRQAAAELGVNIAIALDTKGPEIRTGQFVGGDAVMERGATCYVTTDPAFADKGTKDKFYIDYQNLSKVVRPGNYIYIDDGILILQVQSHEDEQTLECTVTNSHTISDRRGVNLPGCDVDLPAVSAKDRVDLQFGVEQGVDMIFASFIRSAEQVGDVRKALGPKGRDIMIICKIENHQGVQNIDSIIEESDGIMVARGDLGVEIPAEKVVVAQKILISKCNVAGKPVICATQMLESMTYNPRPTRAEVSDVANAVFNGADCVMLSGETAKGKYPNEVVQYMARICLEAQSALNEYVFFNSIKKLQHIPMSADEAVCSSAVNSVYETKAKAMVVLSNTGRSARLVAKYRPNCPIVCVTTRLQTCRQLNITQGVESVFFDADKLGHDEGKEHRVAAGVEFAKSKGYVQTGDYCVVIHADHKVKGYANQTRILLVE
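Pyruvate kinase activity monitored as ATP production (luciferase luminescence). Conditions: 0.1 nM enzyme, 0.5 mM PEP, 0.1 mM ADP, 1 h, RT; normalized against uninhibited and no-enzyme wells.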
Of the large screens only hits and unclear results are named; the others gave an inactive call. Unless noted, the call rests on the fitted dose curve; in most records, active means well fitted curve in the direction sought with a large enough effect; inconclusive means small, poorly fitted or top-dose-only effect, or another doubt; inactive means no such curve, though single readings can be large; an effect the other way counts as inactive or inconclusive.

COC(=O)C1=C(C(=O)OC)[C@@H]2N(Cc3ccccc3)c3ccccc3[C@@]23C[C@@H](C(=O)OC)N(S(=O)(=O)c2cccs2)C3=N1	none (no result: NS1 inh, RE007 growth inh, Tb PYK inh)
CC(C)CC(NC(=O)CNC(=O)C(Cc1ccc(O)cc1)NC(=O)C(CO)NC(=O)C(Cc1c[nH]c2ccccc12)NC(=O)C(Cc1cnc[nH]1)NC(=O)C1CCC(=O)N1)C(=O)NC(CCCN=C(N)N)C(=O)N1CCCC1C(=O)NCC(N)=O (stereo unspecified)	none (no result: NS1 inh, RE007 growth inh, LmPK inhibitor)
CCCCc1cc2c(cn1)=C(OC(=O)c1ccc(Cl)nc1)C(C)(OC(=O)CC)C(=O)C=2 (stereo unspecified)	none (no result: NS1 inh, RE007 growth inh, Tb PYK inh)
O=C1/C(=C/c2ccco2)CCc2ccccc21	RE007 growth inh inconclusive, Tb PYK inh inconclusive, LmPK inhibitor 12.6µM
CC(C)c1ccc(NC(=O)c2cnc3sc(N4CCCC4)nn3c2=O)cc1	none (no result: NS1 inh, RE007 growth inh, LmPK inhibitor)
[O]=[Bi][O]C(=O)[O][Bi]=[O]	none (no result: NS1 inh, RE007 growth inh, LmPK inhibitor)
O=C1CC(N2CCC(c3nc4ccccc4o3)CC2)C(=O)N1c1cc(Cl)cc(Cl)c1 (stereo unspecified)	RE007 growth inh 28.2µM
CCCCC1=CC2=CC(=O)C(C)(OC(=O)CC)C(=O)C2=CN1CCCN(CC)CC (stereo unspecified)	none (no result: NS1 inh, RE007 growth inh, Tb PYK inh)
Cn1cccc1/C=C1\Cc2ccccc2C1=O	none (no result: NS1 inh)
Cc1ccc(C(=O)n2ncn(C)c2=S)cc1	Tb PYK inh inconclusive
CCOc1cc(/C=N/N=C2/NC(=O)C(CC(=O)O)S2)ccc1OCc1ccccc1Cl (stereo unspecified)	LmPK inhibitor 22.4µM
COC(=O)C1=C(C(=O)OC)[C@@H]2N(C)c3ccc(OC)cc3[C@@]23C[C@@H](C(=O)OC)N(S(=O)(=O)c2cccs2)C3=N1	none (no result: NS1 inh, RE007 growth inh, Tb PYK inh)
CCC(C)(C)c1ccc(OCCCC[n+]2cccc(C)c2C)c(C(C)(C)CC)c1	RE007 growth inh 28.2µM
Cc1ccc(C(=O)n2c(=S)nc3ccccn32)cc1	LmPK inhibitor 14.1µM (no result: RE007 growth inh, Tb PYK inh)
COc1ccc(N2C(=O)CC(N3CCC(n4c(=O)[nH]c5ccccc54)CC3)C2=O)cc1 (stereo unspecified)	RE007 growth inh 28.2µM
CC/C=C(/C(=O)N[C@@H]1C(=O)N2C(C(=O)OCOC(=O)C(C)(C)C)=C(COC(N)=O)CS[C@H]12)c1csc(N)n1	none (no result: NS1 inh, RE007 growth inh, LmPK inhibitor)
CC(C)Oc1ccc(Cn2c(-c3ccco3)n[nH]c2=S)cc1	Tb PYK inh 2.51µM, LmPK inhibitor 14.1µM
O=C1C(=Cc2ccncc2)CCCc2ccccc21	none (no result: NS1 inh, LmPK inhibitor)
COc1ccc(-n2c(-c3ccco3)n[nH]c2=S)cc1	Tb PYK inh inconclusive, LmPK inhibitor inconclusive
O=C(O)[C@@H]1[C@@H](C(=O)NCc2cccnc2)[C@@H]2C=C[C@@H]1O2	none (no result: RE007 growth inh, Tb PYK inh, LmPK inhibitor)
Fc1ccc(C2CC(c3ccco3)=Nc3ccccc3S2)cc1 (stereo unspecified)	RE007 growth inh 25.1µM (no result: NS1 inh)
Cc1cc(NCc2ccccn2)n2ncc(-c3ccc(Cl)cc3)c2n1	RE007 growth inh 28.2µM
NS(=O)(=O)c1ccc(CCNC(=O)c2ccc[nH]c2=S)cc1	RE007 growth inh 8.91µM
COc1cccc(N2C(=O)CC(N3CCC(c4nc5ccccc5[nH]4)CC3)C2=O)c1 (stereo unspecified)	RE007 growth inh 35.5µM
COC(=O)C1=C(C(=O)OC)[C@@H]2N(C)c3ccc(OC)cc3[C@@]23C[C@@H](C(=O)OC)N(S(=O)(=O)c2ccc4c(c2)OCCN4C)C3=N1	none (no result: NS1 inh, RE007 growth inh, Tb PYK inh)
Cc1nc2oc3ccc(F)cc3c(=O)c2cc1C(=O)O	none
O=S(c1ccccc1O)S(=O)c1ccccc1O (stereo unspecified)	RE007 growth inh 35.5µM, Tb PYK inh 4.47µM (no result: NS1 inh, LmPK inhibitor)
S=c1[nH]nc(C2CCCCC2)n1/N=C/c1cccc(Br)c1	none
COc1ccc(CCn2c(-c3ccc(C(C)(C)C)cc3)n[nH]c2=S)cc1OC	Tb PYK inh 14.1µM
O=c1[nH]nc(-c2ccc(F)cc2)cc1-c1ccccc1	none
Cc1ccc(C)c(/C(=N\N=C(N)N)C2CC2)c1	none (no result: RE007 growth inh, Tb PYK inh, LmPK inhibitor)
CCN1/C(=C/c2ccc3ccccc3[n+]2CC)C=Cc2ccccc21	RE007 growth inh 22.4µM, Tb PYK inh 31.6µM, LmPK inhibitor 14.1µM
C=CCn1c(CCC(O)COCCC)n[nH]c1=S (stereo unspecified)	none
Cn1cc(Cl)c(-c2n[nH]c(=S)n2C2CCCCC2)n1	Tb PYK inh 7.08µM, LmPK inhibitor 20µM (no result: NS1 inh)
CCn1nc(/C=C/c2ccccc2)nc2c(=O)n(C)c(=O)nc1-2	RE007 growth inh 28.2µM
C=CCn1c(CSc2nc3ccccc3s2)n[nH]c1=S	Tb PYK inh 4.47µM, LmPK inhibitor inconclusive
Cc1cccn2cc(-c3ccccc3)nc12	LmPK inhibitor inconclusive
CCn1c(CSc2nc3ccccc3s2)n[nH]c1=S	Tb PYK inh inconclusive, LmPK inhibitor inconclusive
Cc1cc(C)c(NC(=O)c2c[nH]c(=S)n2-c2ccc(F)cc2)c(C)c1	Tb PYK inh 7.94µM, LmPK inhibitor inconclusive (no result: NS1 inh)
CCOC(=O)c1cc2c(=O)c3cc(C)ccc3oc2nc1C	none
